Shown are actives, neighbours in structure and some others; about 1.4% of the full set was active somewhere.
Bcl-W Bim block: human Bim-Bcl-W interaction inhibition | bead-based flow cytometry, Bim peptide-Bcl-W binding | hit rate 0.02% among 190,000 | inhibition, % at 10 µM;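 note: higher means less fluorescent Bim peptide bound to Bcl-W beads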
Target sequence (Q92843 whole entry, looked up): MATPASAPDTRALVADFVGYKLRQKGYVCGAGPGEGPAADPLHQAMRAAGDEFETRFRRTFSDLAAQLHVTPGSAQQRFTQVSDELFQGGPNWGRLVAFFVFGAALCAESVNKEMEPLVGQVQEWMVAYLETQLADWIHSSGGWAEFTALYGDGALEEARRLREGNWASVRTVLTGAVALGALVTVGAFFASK
Bim-Bcl-XL: inhibitors of Bim-Bcl-XL interaction, human; Q07817; inhibition, % at 10 µM; hit rate 0.04% among 190,000; AID 1007; Bim peptide-Bcl-XL binding, bead flow cytometry, fluorescence
Target sequence (Q07817 whole entry, looked up): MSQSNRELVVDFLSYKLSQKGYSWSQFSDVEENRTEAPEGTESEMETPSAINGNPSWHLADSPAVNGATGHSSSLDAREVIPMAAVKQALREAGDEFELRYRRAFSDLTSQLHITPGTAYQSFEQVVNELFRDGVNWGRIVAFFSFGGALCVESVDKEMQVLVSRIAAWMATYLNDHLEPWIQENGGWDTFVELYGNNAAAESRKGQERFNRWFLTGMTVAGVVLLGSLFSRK
Bim-Bcl-2: disrupts Bim peptide binding to human Bcl-2 | P10415 | Bead-based flow cytometry, Bim peptide-Bcl-2 binding | inhibition, % at 10 µM | hit rate 0.06% among 190,000; in the data active = inhibition above about 40%; inconclusive = no clear call, values can overlap the other calls
Bfl-1 Bim block: inhibitors of Bim-Bfl-1 interaction, human; Bead-based flow cytometry, Bim-Bfl-1 binding inhibition; inhibition, % at 10 µM; hit rate 0.12% among 190,000
Target sequence (Q16548 whole entry, looked up): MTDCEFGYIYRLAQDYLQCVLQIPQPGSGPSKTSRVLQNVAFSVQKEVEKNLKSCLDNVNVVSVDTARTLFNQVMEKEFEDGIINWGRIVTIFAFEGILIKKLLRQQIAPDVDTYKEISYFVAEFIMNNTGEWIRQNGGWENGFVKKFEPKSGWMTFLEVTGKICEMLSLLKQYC
Wee1 stabilizer: inhibitors of human Wee1 degradation; AID 1321; HeLa Luc-Wee1K328M stability, luciferase luminescence; 100% = proteasome inhibitor MG132 effect; hit rate 1.2% among 220,000; reporter increase, % at 5 µM; P30291;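 active = activation above the mean of all tested compounds plus 3 SD, set per screening run, cut at about 8.8% in these data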;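 note: cells exposed to compound for 20 h before luminescence read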
Bcl-B Bim block: disrupts Bim peptide binding to human Bcl-B. Q9HD36. bead-based flow cytometry. inhibition, % at 10 µM. hit rate 0.073% among 190,000. AID 951
Numbers stand for hits; i = inactive; ? = inconclusive; nt = no result shown. Cut-off read from the data, not from the text of the source, unless noted: active = inhibition above about 40%.

SMILES	Bcl-W Bim block	Bim-Bcl-XL	Bim-Bcl-2	Bfl-1 Bim block	Wee1 stabilizer	Bcl-B Bim block
O=C(Nc1nnc(SCc2ccccn2)s1)C1CC(=O)N(c2ccccc2)C1 (stereo not drawn)	i	40.0	i	i	i	i
COC(=O)c1[nH]c2ccc(C)cc2c1NC(=O)c1ccccc1[N+](=O)[O-]	i	i	i	i	i	i
Cc1ccc(SCc2cn3ccccc3n2)cc1	nt	nt	nt	nt	9.3	nt
O=C(Nc1cccc([N+](=O)[O-])c1)c1cc2ccccc2cc1O	nt	nt	nt	nt	10	nt
Brc1ccc(-c2cn3ccccc3n2)cc1	nt	nt	nt	nt	9.1	nt
O=C(COc1cccc2cccnc12)N/N=C1\SCC(=O)N1Cc1ccco1	i	i	i	i	i	i
Cc1ccc(NS(=O)(=O)c2ccc(Br)s2)cc1S(=O)(=O)N1CCOCC1	i	i	i	i	i	i
CCC(C)[C@H](NC(=O)OC(C)(C)C)C(=O)N/N=C/c1cccc2nccnc12 (stereo partly drawn)	i	i	i	i	i	i
N/C(=N\OC(=O)c1ccco1)c1ccccc1	i	i	i	i	i	i
COCCCNC(=O)CN(c1cc(C(F)(F)F)ccc1Cl)S(C)(=O)=O	nt	nt	nt	nt	10	nt
CCOC(=O)N1CCC(NC(=O)CCC(=O)N2CCOc3ccc(C)cc32)CC1	i	i	i	i	10.3	i
CC(OC(=O)c1ccccc1Oc1ccccc1)C(=O)NC1CC1 (stereo not drawn)	i	i	i	i	i	i
c1ccc(-c2noc(-c3cccc4ccccc34)n2)nc1	i	i	i	i	9.1	i
CCOC(=O)c1csc(COc2ccc(OC)cc2)n1	nt	nt	nt	nt	i	nt
CC1(C)C2CCC(C2)C1C/C=N/NC(N)=S (stereo not drawn)	nt	nt	nt	nt	i	nt
COc1ccc(NC(=O)CCCSc2ccccc2)cc1	i	i	i	i	i	i
COC(=O)c1cccc(NC(=O)CCc2cc(OC)c(OC)c(OC)c2)c1	i	i	i	i	i	i
COC(=O)CNC(=O)C12CC3CC(C1)CC(c1ccc(C)cc1)(C3)C2	i	i	i	i	i	i
O=C1/C(=C/N(C(=O)c2ccco2)c2ccc(Cl)cc2)Sc2ccccc21	i	i	i	i	9.4	i
COc1ccc(CC(=O)Nc2nnc(SCC(=O)NCc3ccco3)s2)cc1OC	i	i	i	i	i	i
O=C1CC(N2CCN(c3ccc(C(=O)c4ccc(F)cc4)cc3)CC2)C(=O)N1 (stereo not drawn)	i	i	i	i	8.9	i
CC1CCCN(c2ccc(C(=O)NCC3CCCO3)cn2)C1 (stereo not drawn)	i	i	i	i	9.6	i
CCN1CCCC1CNC(=O)C1CCN(C(=O)c2cc3sccc3n2Cc2ccc(F)cc2)CC1 (stereo not drawn)	i	i	i	i	11.8	i
Cc1cc(C)nc(Oc2ccc(Br)cc2Br)n1	i	i	i	i	9.1	i
Cc1ccccc1NS(=O)(=O)c1ccc(N2CCCC2=O)cc1	i	i	i	i	10.4	i
SMILES	Bcl-W Bim block	Bim-Bcl-XL	Bim-Bcl-2	Bfl-1 Bim block	Wee1 stabilizer	Bcl-B Bim block
Cc1[nH]c2ccccc2c1/C=N/NC(=S)NCc1ccccc1	i	i	i	i	i	i
O=C(NCCC(c1ccccc1)c1ccccc1)c1cnc2sccn2c1=O	i	i	i	i	10.8	i
CCC/C(=N/NC(=O)c1ccccc1Cl)c1ccccc1	i	i	i	i	i	i
O=C(/C=C/Nc1ccc(F)cc1)c1ccc(Br)cc1	i	i	i	i	9.4	i
Brc1cc2c(cc1/C=N/Nc1nc(N3CCCCC3)nc(N3CCCCC3)n1)OCO2	i	i	i	i	14	i
CC(=O)C1=C(C)N2CCN=C2S1	nt	nt	nt	nt	i	nt
Fc1ccc(N/N=C/C=C/c2ccccc2)c(F)c1	i	i	i	i	10.4	i
C=CCNC(=O)c1ccc2c(=O)n(CCCN3CCCC3=O)c(=S)[nH]c2c1	i	i	i	i	i	i
COC(=O)c1cc(=O)c2c(C)nc(C(Cl)(Cl)Cl)nc2[nH]1	i	i	i	i	10	i
COC(=O)c1ccc(CSc2nnc(NC(=O)C3CC(=O)N(Cc4ccc(C)cc4)C3)s2)cc1 (stereo not drawn)	i	i	i	i	i	i
CCc1ccc(-c2cc(C(=O)NN3CCOCC3)c3ccccc3n2)cc1	i	i	i	i	28	i
CCOC(=O)NC(=O)/C(N=Nc1ccc(C(F)(F)F)cc1)=C(\C)O	i	i	i	i	9.9	i
CC(C)OP(=O)(CCP(=O)(OC(C)C)OC(C)C)OC(C)C	nt	nt	nt	nt	i	nt
CCCn1c(SCC(=O)NCCc2ccccc2)nnc1-c1ccco1	i	i	i	i	i	i
Nn1cnnc1SCC(=O)Nc1ccc2c(c1)OCO2	i	i	i	i	i	i
CCN(c1ccc(N=Cc2c(O)n(Cc3ccc(OC)cc3)c(=O)c3ccccc23)cc1)C(C)C	nt	nt	?	nt	i	nt
CCOCCCNC(=O)c1c(N)n(-c2ccc3c(c2)OCO3)c2nc3ccccc3nc12	nt	nt	nt	nt	9.4	nt
O=C1/C(=C\c2ccc(-c3ccccc3Cl)o2)SC(=S)N1CC1CCCO1 (stereo not drawn)	i	i	45.0	i	i	i
Cc1c(NC(=O)COC(=O)c2ccccc2Cl)c(=O)n(-c2ccccc2)n1C	i	i	i	i	i	i
COc1cc(CCN2C(=O)c3cccc4cccc(c34)C2=O)c(S(=O)(=O)NCCCO)cc1OC	i	i	i	i	i	i
CCOC(=O)CNC(=S)N(CCCN1CCCCC1)Cc1cccs1	i	i	i	i	9.8	i
O=C(CSc1nnc(-c2cccc(S(=O)(=O)N3CCCC3)c2)n1-c1ccccc1)Nc1ccc(C(=O)O)cc1	i	i	i	i	i	i
O=C(Nc1ccc2c(c1)CCC2)c1c(F)cccc1Cl	i	i	i	i	8.9	i
COc1ccc2nc(SCC(=O)c3ccco3)[nH]c2c1	i	i	i	i	9.1	i
O=C(Nc1ccc(-c2nc3ccccc3o2)cc1)c1cccnc1	i	i	i	i	10.7	i
SMILES	Bcl-W Bim block	Bim-Bcl-XL	Bim-Bcl-2	Bfl-1 Bim block	Wee1 stabilizer	Bcl-B Bim block
CCOC(=O)C1CCN(C(=O)Nc2ccc3nc(-c4ccco4)c(-c4ccco4)nc3c2)CC1	i	i	i	60	i	i
CC(C)=CC(=O)NCCc1ccccc1	i	i	i	i	10.0	i
CC(C)(C)C(=O)NC(=S)Nc1ccccc1C(N)=O	i	i	i	i	11	i
COCCNC(=O)C12CC3CC(C1)CC(c1ccccc1)(C3)C2	i	i	i	i	10.8	i
COc1ccc(-c2nc(C#N)c(NCCN(C)C)o2)cc1	i	i	i	i	9.1	i
COc1ccc(-c2nc(N)n[nH]2)cc1OC	i	i	i	i	i	i
O=c1[nH]c(N/N=C/c2ccccc2)nc2ccccc12	i	i	i	i	10	i
CCN(CC)S(=O)(=O)c1ccc(/C=C/C(=O)OCC(=O)N(C)C)cc1	i	i	i	i	i	i
COc1ccc(NC(=S)N(CCCN2CCCC2)Cc2cccn2Cc2ccc(Cl)cc2)cc1Cl	i	i	i	i	i	i
C#CCN1C(=O)S/C(=C/C=C/c2ccc(N(C)C)cc2)C1=O	i	i	i	i	i	i
Cc1cc(C)n(CC(=O)N/N=C/c2ccco2)n1	i	i	i	i	9.2	i

Screens: PubChem, several laboratories
